We go through twelve compounds from PubChem BioAssay (NCI).

About 83,000 compounds went through this panel and 20% of them were active in at least one assay; those are over-represented in the sample as a whole.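 Single-concentration screen, 48 h exposure, 96-well plates. Endpoint: percent growth. Below 10 = active.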 A number with no mark means an inactive call. Active and inactive are the calls of the source.

Common to all, as to assay: NCI-60 one-dose screen, 48 h (100 = growth as untreated, 0 = no growth, -100 = all killed)
One assay deals with SN12C renal. To be noted: 10 µM.
The test system of the next assay is UO-31 renal. To be noted: 10 µM.
For a further assay, the system named is TK-10 renal. The settings on record: 10 µM unless noted.
A further assay concerns CAKI-1 renal. To be noted: 10 µM.
The test system of a further assay is A498 renal. To be noted: 10 µM.
In another assay the test system is CCRF-CEM leukemia. To be noted: 10 µM.
The next assay has as its system SR leukemia. The settings on record: 10 µM.
Another assay relates to RPMI-8226 leukemia. The settings on record: 10 µM.
In a further assay the test system is OVCAR-8 ovarian. To be noted: 10 µM.
Another assay deals with OVCAR-5 ovarian. The settings on record: 10 µM.
A further assay relates to OVCAR-4 ovarian. To be noted: 10 µM.
For a further assay, the system named is SK-OV-3 ovarian. To be noted: 10 µM.
A further assay deals with IGROV1 ovarian. The settings on record: 10 µM.
The test system of a further assay is OVCAR-3 ovarian. To be noted: 10 µM.
The next assay deals with HS 578T breast. The settings on record: 10 µM.
The test system of a further assay is NCI/ADR-RES ovarian. The settings on record: 10 µM.
Another assay has as its system ACHN renal. The settings on record: 10 µM.
A further assay has as its system MOLT-4 leukemia. The settings on record: 10 µM.

`Cc1ccccc1C1N=C2Oc3ccccc3C=C2C(=O)N1` (stereo not drawn): the growth was 43.3% with SN12C renal; 52% in the assay on UO-31 renal; 53.7% in the assay with TK-10 renal; 31.1% in the assay on CAKI-1 renal; -11.6% (active) in the assay with A498 renal; 38.4% in the assay on CCRF-CEM leukemia. Besides, the growth was 45.2% with SR leukemia; 95.4% with RPMI-8226 leukemia; 53.3% in the assay on OVCAR-8 ovarian; 17.3% with OVCAR-5 ovarian; 74.5% in the assay with OVCAR-4 ovarian; -6.3% (active) in the assay on SK-OV-3 ovarian. In addition, the growth in the assay on IGROV1 ovarian was 43.3%; in the assay with OVCAR-3 ovarian, -27.1% (active); with HS 578T breast it was 32.8%; with NCI/ADR-RES ovarian, 9.64% (active).
For the compound `N#Cc1ccc(OC(=O)Nc2ccc(Cl)c(Cl)c2)cc1`, the growth in the assay on SN12C renal is 79.5%; in the assay on UO-31 renal it was 60.6%; in the assay with TK-10 renal it was 90.7%; in the assay with ACHN renal, 50.8%; in the assay with CAKI-1 renal, 35.8%; in the assay on A498 renal it was 106%. The growth in the assay on MOLT-4 leukemia was 79.9%; in the assay with SR leukemia it was 39.4%; in the assay on RPMI-8226 leukemia it was 5.09% (active); with OVCAR-8 ovarian it was 59%; with OVCAR-5 ovarian, 91.6%; with OVCAR-4 ovarian, 66.7%. The growth in the assay on SK-OV-3 ovarian is 107%; in the assay with IGROV1 ovarian, 64.4%; in the assay with OVCAR-3 ovarian, 33.3%; in the assay on HS 578T breast, 103%; with NCI/ADR-RES ovarian, 65.5%.
In the case of `O=[N+]([O-])c1ccccc1S(=O)c1ccccc1[N+](=O)[O-]`, the growth was 99.7% in the assay with SN12C renal; 73.4% in the assay with UO-31 renal; 135% in the assay with TK-10 renal; 106% in the assay with ACHN renal; 61.7% in the assay on CAKI-1 renal; 42% with MOLT-4 leukemia. For the same compound, the growth with RPMI-8226 leukemia was 84.5%; in the assay with OVCAR-8 ovarian, 99.9%; in the assay with OVCAR-5 ovarian, 120%; with OVCAR-4 ovarian, 67%; in the assay with SK-OV-3 ovarian, 99.9%; in the assay with OVCAR-3 ovarian, 103%. The results for the growth in the assay with HS 578T breast and in the assay with NCI/ADR-RES ovarian were 106% and 91.5%, respectively.
`CC1CCC2C(C)(C)C3CC12CC1OC13C` (stereo not drawn): the growth was 97.1% in the assay with SN12C renal; 109% in the assay with UO-31 renal; 104% in the assay on TK-10 renal; 103% with ACHN renal; 98.5% in the assay with CAKI-1 renal; 112% in the assay with CCRF-CEM leukemia. Also, the growth was 110% in the assay on MOLT-4 leukemia; 117% in the assay with SR leukemia; 108% with RPMI-8226 leukemia; 105% in the assay with OVCAR-8 ovarian; 105% in the assay with OVCAR-5 ovarian; 99.3% with OVCAR-4 ovarian. In addition, the growth in the assay with SK-OV-3 ovarian was 103%; with IGROV1 ovarian, 114%; in the assay with OVCAR-3 ovarian, 110%; in the assay on HS 578T breast, 103%; in the assay on NCI/ADR-RES ovarian, 107%.
Regarding `COc1ccccc1N1CCN(C(=S)Nc2ccccc2)CC1`, the growth in the assay with SN12C renal was 100%; in the assay on UO-31 renal it was 75.3%; in the assay on TK-10 renal it was 95.6%; with ACHN renal, 100%; in the assay with MOLT-4 leukemia, 78.7%; in the assay with RPMI-8226 leukemia it was 90.9%. Further, the growth in the assay on OVCAR-8 ovarian was 97.6%; in the assay with OVCAR-5 ovarian, 107%; in the assay with OVCAR-4 ovarian, 108%; in the assay with SK-OV-3 ovarian, 99.5%; in the assay on IGROV1 ovarian, 98.9%; with HS 578T breast, 104%. Moreover, the growth in the assay with NCI/ADR-RES ovarian is 95.8%.
As for `COc1cc(/C=C/C(=O)c2ccccc2)cc(OC)c1OC`, the growth is 53.3% in the assay on SN12C renal; 49.7% with UO-31 renal; 112% in the assay with TK-10 renal; 51.1% with ACHN renal; -23.3% (active) in the assay with CAKI-1 renal; 28.8% in the assay with MOLT-4 leukemia. In addition, the growth in the assay on RPMI-8226 leukemia was 24.3%; with OVCAR-8 ovarian, 59.8%; in the assay on OVCAR-5 ovarian it was 66.6%; in the assay with SK-OV-3 ovarian, 79%; in the assay with IGROV1 ovarian it was 98.6%; in the assay with OVCAR-3 ovarian, 59%. Besides, the growth with HS 578T breast was 106%; in the assay on NCI/ADR-RES ovarian, 43.1%.
For `O=C(O)/C=C/C(=O)NCc1ccccc1`, the growth in the assay on SN12C renal was 108%; with UO-31 renal it was 90.9%; in the assay on ACHN renal, 97.9%; in the assay with CAKI-1 renal it was 102%; with A498 renal, 109%; with RPMI-8226 leukemia it was 94.7%. Further, the growth in the assay on OVCAR-8 ovarian was 108%; with OVCAR-5 ovarian, 107%; in the assay on OVCAR-4 ovarian it was 107%; with SK-OV-3 ovarian it was 112%; in the assay with IGROV1 ovarian, 98.4%; in the assay on OVCAR-3 ovarian, 109%. Besides, the values for the growth in the assay with HS 578T breast and in the assay with NCI/ADR-RES ovarian were 113% and 102%, respectively.
`O=C(Nc1ccccc1)OCCc1ccccc1`: the growth is 95.3% in the assay with SN12C renal; 103% with UO-31 renal; 95.2% with TK-10 renal; 104% in the assay on ACHN renal; 88.5% with CAKI-1 renal; 101% in the assay with MOLT-4 leukemia. For the same compound, the growth was 103% in the assay with OVCAR-8 ovarian; 92.7% in the assay with OVCAR-5 ovarian; 91.4% in the assay on OVCAR-4 ovarian; 110% in the assay on SK-OV-3 ovarian; 103% in the assay with IGROV1 ovarian; 118% with OVCAR-3 ovarian. Besides, the growth in the assay on HS 578T breast was 120%; in the assay with NCI/ADR-RES ovarian, 110%.
Regarding `COc1ccc(/C(C#N)=C2C=C/C(=N/O)c3ccccc3\2)cc1`, the growth was 23.7% in the assay on SN12C renal; 31.1% in the assay on UO-31 renal; 54.5% in the assay on TK-10 renal; 22.6% in the assay on ACHN renal; 25.5% with CAKI-1 renal; -8.12% (active) in the assay with A498 renal. Moreover, the growth is 19.2% with MOLT-4 leukemia; 32.1% in the assay with RPMI-8226 leukemia; 18.9% with OVCAR-8 ovarian; 27.3% with OVCAR-5 ovarian; 35.8% with OVCAR-4 ovarian; -6.21% (active) with SK-OV-3 ovarian. In addition, the growth was 22.3% in the assay on IGROV1 ovarian, 1.6% (active) in the assay on OVCAR-3 ovarian, 35.1% in the assay with HS 578T breast and 15.9% in the assay on NCI/ADR-RES ovarian.
Consider `CC(C(=O)O)(C1CCCCC1)C1(O)CCCCC1` (stereo not drawn), for which the growth in the assay with SN12C renal was 100%; with UO-31 renal, 84.9%; in the assay with TK-10 renal, 91.1%; in the assay with ACHN renal it was 107%; in the assay with CAKI-1 renal, 96.7%; in the assay on MOLT-4 leukemia it was 94.3%. Further, the growth with OVCAR-8 ovarian is 104%; with OVCAR-5 ovarian, 109%; in the assay on OVCAR-4 ovarian, 108%; in the assay with SK-OV-3 ovarian, 101%; with IGROV1 ovarian it was 101%; in the assay with OVCAR-3 ovarian, 107%. The results for the growth in the assay on HS 578T breast and in the assay on NCI/ADR-RES ovarian were 119% and 106%, respectively.
Turning to `COC(=O)CCCCC1=CCC2C(=O)C=C(O)C2C1` (stereo not drawn), the growth is 102% in the assay on SN12C renal; 89.9% with UO-31 renal; 96.4% in the assay with TK-10 renal; 82.7% in the assay with MOLT-4 leukemia; 100% with RPMI-8226 leukemia; 98% in the assay with OVCAR-8 ovarian. Further, the growth is 107% with OVCAR-5 ovarian; 103% with OVCAR-4 ovarian; 98.6% in the assay with SK-OV-3 ovarian; 103% with IGROV1 ovarian; 108% in the assay on HS 578T breast; 103% with NCI/ADR-RES ovarian.
For the compound `CSC(=N\N=C\c1ccc(N(C)C)cc1)/N=C/N(C)C`, the growth in the assay with SN12C renal is 108%; in the assay on UO-31 renal it was 101%; with TK-10 renal, 131%; in the assay with ACHN renal it was 101%; in the assay with CAKI-1 renal it was 104%; with A498 renal, 97%. The growth with MOLT-4 leukemia is 101%; in the assay on SR leukemia it was 99%; with RPMI-8226 leukemia, 92.3%; in the assay with OVCAR-8 ovarian, 102%; in the assay on OVCAR-5 ovarian, 95.5%; with OVCAR-4 ovarian, 107%. The growth with SK-OV-3 ovarian is 106%; in the assay with IGROV1 ovarian, 105%; with OVCAR-3 ovarian, 112%; in the assay on HS 578T breast it was 90.1%; in the assay with NCI/ADR-RES ovarian it was 119%.
